This note sets out measurements from PubChem BioAssay AID651814 (National Center for Advancing Translational Sciences (NCATS), 2012).

SMILES strings stand for the structures. The whole screen tested about 2,100 compounds, of which about 590 (28%) were called active. Inconclusive results (about 42%) are left out. The list shows a part of the results. Unmarked numbers belong to inactive results. Calls follow the shape of the dose curve; as a rule, active = well fitted inhibition curve with a large enough effect; inconclusive = small, poorly fitted or top-dose-only effect; inactive = flat fitted curve, though single readings scatter.
Potency is read from the fitted curve at half-maximal effect.

Chain of DNA dC->dU-editing enzyme APOBEC-3F (Homo sapiens) (Q8IUX4 whole entry, looked up): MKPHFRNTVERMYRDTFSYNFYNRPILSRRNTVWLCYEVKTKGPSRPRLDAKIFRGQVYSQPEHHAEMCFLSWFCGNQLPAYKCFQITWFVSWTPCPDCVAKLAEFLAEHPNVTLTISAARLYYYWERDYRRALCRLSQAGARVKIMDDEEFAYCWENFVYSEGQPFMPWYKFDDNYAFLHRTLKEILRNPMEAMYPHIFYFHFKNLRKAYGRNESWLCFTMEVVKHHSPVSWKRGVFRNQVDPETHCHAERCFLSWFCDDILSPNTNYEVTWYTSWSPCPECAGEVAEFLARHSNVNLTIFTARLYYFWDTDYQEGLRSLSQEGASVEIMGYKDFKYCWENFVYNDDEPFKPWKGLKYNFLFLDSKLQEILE

For the test, the target named is DNA dC->dU-editing enzyme APOBEC-3F (Homo sapiens) (UniProt Q8IUX4). Kind of test: qHTS for inhibitors of Vif-A3F interactions: Cherry picks. Also: nearly all actives have a fitted effect of over 70% in size.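 As to max response: % of control where 0% means no effect; active compounds raise eYFP fluorescence by blocking Vif-driven A3F loss.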 The note with it: HeLa A3F-eYFP + Vif (tagged APOBEC3F with the HIV-1 protein that degrades it), eYFP fluorescence, 24 h. From the text:
The recent discovery and characterization of host restriction factors, which provide a potent defense to invading retroviruses, has provided new targets for antiviral drug development. APOBEC3G (A3G) and APOBEC3F (A3F) are potent cytidine deaminases that block HIV-1 replication; HIV-1 expresses the Vif protein, which counteracts A3G and A3F by binding to them and inducing their proteasomal degradation. The Vif-A3G and Vif-A3F interactions provide two potential targets for development of small molecules which can interfere with the ability of Vif to degrade A3G or A3F. […] To identify inhibitors that can interfere with Vif mediated degradation of A3G and A3F, we have developed Hela cell lines that stably express A3G or A3F tagged with eYFP at the C-terminal end (A3G-eYFP or A3F-eYFP, respectively) and Vif. In the absence of an inhibitor, Vif induces degradation of A3G-eYFP and A3F-eYFP, and the cells are not fluorescent. In the presence of an inhibitor, it is expected that Vif will be unable to degrade A3G-eYFP and/or A3F-eYFP, resulting in an increase in yellow fluorescence. In this assay, Vif A3F was screened against the cherry picks ordered from the MLSMR. NIH Chemical Genomics Center [NCGC] NIH Molecular Libraries Probe Centers Network [MLPCN] MLPCN Grant: MH093245 Assay Submitter (PI): Vinay Pathak, National Cancer Institute
A3F-Vif cells were harvested from T225 flask and resuspended in phenol free OPTI-MEM medium with 5% FBS. Then 5 uL of 140,000 cells/mL resuspended cells was dispensed into each well of low base Aurora COC 1,536-well plates (black walled, clear bottom) using a Multidrop Combi dispenser. After overnight culture at 37 deg C with 5% CO2, a total of 23 nL of compounds at 5 selected concentrations from the NPC or positive control (2 mM stock of MG132) in DMSO was transferred to each well of the assay plate using a pintool (Kalypsys, San Diego, CA), and the plates were further incubated at 37 deg C with 5% CO2 for 24 hours. After that, the plates were measured on Acumen Explorer (TTP Lab Tech). The fluorescence was detected by 488 nm/Ex and […].
In general terms: In qHTS, concentration-response curves come from the screen itself.
Regarding `ClCc1nc2ccccc2n1Cc1ccccc1`, the Potency is 18.4 µM (active). As to `Cc1cc(NC(=O)/C(C#N)=C\c2ccc(-c3ccc(SC(F)F)cc3)o2)n(-c2ccccc2)n1`, the Potency is 9.2 µM (active).

As for `Cc1cc2nc(SCCOC(=O)Nc3cccc(Cl)c3)nc(C)c2cc1C`, the max response is 3.73%.

Turning to `Cc1cc([N+](=O)[O-])ccc1-c1ccc(/C=N/NC(=O)c2ccc(Br)o2)o1`, the Potency was 18.4 µM (active).

With `CCOc1cc(C)nc(NCc2ccccc2)n1`, the max response was -21.9%. `Cc1ccc2nccc(/C=C/c3ccc(N(C)C)cc3)c2c1`: the Potency was 5.8 µM (active). As for `COc1cc(C2C(C#N)=C(N)Oc3cc(O)ccc32)cc2c1OCO2` (centres undefined), the max response is -28.2%. The same measure, in the same setting: the value for `O=C(COc1ccccc1)NC(=S)Nc1cccc2c(O)cccc12` was -15.7%; that for `Nc1c(C(=O)O)sc2nc(-c3ccc(F)cc3)cc(-c3ccccc3)c12` was -11.4%; that for `CCn1c2ccccc2c2cc(NC(=O)CNCc3ccccc3OC)ccc21` was -24.7%.

In the case of `CCOC1=C2CN(S(=O)(=O)c3ccc(C)cc3)[C@H](c3cccc4ccccc34)C[C@H]2C(C#N)(C#N)C(C#N)(C#N)C1`, the max response was -5.21%. Same read-out and setting: the value for `COc1cc(/C=C2\SC(=S)N(NC(=O)c3ccc(O)c(OC)c3)C2=O)ccc1O` was -7.15%. With `CN(C)c1ccc(/C=C/c2cc(/C=C/c3ccc(N(C)C)cc3)c3ccccc3n2)cc1`, the Potency is 7.31 µM (active). Turning to `COc1ccc(OC)c(NC(=O)c2sc3nc(Cc4ccccc4)cc(C(F)(F)F)c3c2N)c1`, the Potency was 8.2 µM (active).

As for `Cc1cc(/C=C2\SC(=S)N(Cc3ccco3)C2=O)c(C)n1-c1cccnc1`, the Potency was 20.6 µM (active). The same measure, in the same setting: the value for `CN(C)C=Nc1c(Br)cc(Br)c2nonc12` was 14.6 µM (active). For the molecule `CN(C)c1ccc(/C=C/c2ccnc3ccc(I)cc23)cc1`, the Potency was 8.2 µM (active). Turning to `COc1ccc(C(=O)NC2CCCc3ccccc32)cc1[N+](=O)[O-]` (centres undefined), the max response is -23.5%.

Take `CCOC(=O)c1c(CC(C)C)csc1/N=C/C1C(=O)CCCC1=O`: the max response is -3.21%. In the case of `CCCN1C(=O)/C(=C\C=C2\N(CC)c3ccccc3C2(C)C)SC1=S`, the Potency was 2.06 µM (active).

For `CCc1cc[n+](-c2nc3ccccc3nc2[N-]S(=O)(=O)c2ccc(Br)s2)cc1`, the Potency is 23.1 µM (active). Still for that read-out and setting: the value for `CCOCCCNC(=O)/C(C#N)=C/c1ccc([N+](=O)[O-])o1` was 16.4 µM (active). On the same count and under the same terms, the value for `CN(C)c1ccc(/C=C/c2ccnc3c(Cl)cccc23)cc1` was 4.11 µM (active). Consider `COc1ccccc1CCC(=O)Nc1ccc2c(c1)c(=O)n(C)n2Cc1ccc(F)cc1`, for which the max response is -22.3%. Take `Cc1ccc2nc(/C(C#N)=C/c3ccc(-c4cccc(Cl)c4)o3)[nH]c2c1`: the Potency was 4.61 µM (active). With `CCN(CC)c1ccc2cc(-c3nc(-c4ccccc4)no3)c(=O)oc2c1`, the Potency was 3.66 µM (active). For the molecule `CCN(CC)c1nc(C)c(C(=S)Nc2cc([N+](=O)[O-])ccc2Cl)s1`, the max response is -3.83%.

For `COc1ccc2cc(C(=O)C3CCCN(Cc4ccccn4)C3)ccc2c1` (centres undefined), the max response is 1.49%. Same read-out and setting: the value for `COc1ccc(-c2csc(-c3ccc(O)cc3)n2)cc1` was -24.3%; that for `CC(=O)n1cc(/C=N/NC(=O)c2sc(C)nc2C)c2ccccc21` was -21.7%. With `CN(C)c1ccc(/C=C/c2ccncc2)cc1`, the max response was -29.1%.

Consider `CN(C)c1ccc(/C=C/c2ccnc3ccc(-c4ccccc4)cc23)cc1`, for which the Potency is 2.31 µM (active).

As for `CCN(CC)C(=O)Cn1c(C)c(/C=C/c2cc[n+](C)cc2)c2ccccc21`, the Potency was 11.2 µM (active). Consider `COc1cc(/C=C(\C#N)c2nc3ccccc3[nH]2)ccc1O`, for which the max response is 6%. Consider `Cc1ccc(N2C(=O)CS/C2=C(\C(Cl)=C(Cl)Cl)[N+](=O)[O-])cc1`, for which the max response was 2.65%. As to `CCOc1cc([N+](=O)[O-])cc2c1C(=O)Nc1ccccc1O2`, the max response is -12%.

As to `Cc1ccc2nc(-c3ccccn3)c(Nc3ccccc3C)n2c1`, the max response was -2.29%.

For the molecule `C=CCN1C(=O)/C(=C\C=C2\N(C)c3ccccc3C2(C)C)SC1=S`, the Potency is 0.461 µM (active).

Regarding `O=C1NC(c2ccccc2Br)=N/C1=C\c1ccco1`, the max response is -25.1%. Regarding `CCCN(C(=O)CSc1n[nH]c(-c2ccc(OC)cc2)n1)c1c(N)n(Cc2ccccc2)c(=O)[nH]c1=O`, the max response is -13.7%. On to `CN1/C(=C/C=C(/C#N)C(N)=O)C(C)(C)c2ccccc21`, for which the Potency is 6.27 µM (active). With `CC(=O)/C(N=Nc1cc(C)ccc1O)=C(\C)O`, the Potency was 20.6 µM (active).

Regarding `CCN(CC)c1ccc(/C=C(/C#N)c2nc3ccccc3[nH]2)c(OC(C)C)c1`, the Potency was 2.06 µM (active). Take `Cc1[nH]c2ccccc2c1/C=C/c1cc[n+](C)cc1`: the Potency was 1.58 µM (active). As for `COC(=O)C1C2CC3c4[nH]c5cc(OC)ccc5c4CCN3CC2CC(OC2CCCCO2)C1OC` (centres undefined), the max response is -12.1%. As to `COc1ccc(/C=C/C=C2\NC(=S)NC2=O)cc1`, the max response is -26%.

Consider `CCOC(=O)c1ccc(NC(=O)CSc2nc(-c3ccc(OC)cc3)cc(C(F)(F)F)c2C#N)cc1`, for which the Potency is 18.4 µM (active). As to `Cc1cc2nc3c(=O)n(C4CCCCC4)c(=O)[nH]c3nc2cc1N`, the Potency was 16.4 µM (active). Same read-out and setting: the value for `CN(C)c1ccc(C=Cc2nccc3ccccc23)cc1` was 11.2 µM (active). Still for that read-out and setting: the value for `CC(C)n1cnc2c(NCc3ccccc3)cc(N[C@H](C)CO)cc21` was 12.5 µM (active); that for `COc1cc(N2CCCC2)c(OC)cc1/C=C1/NC(=S)NC1=O` was 3.53 µM (active); that for `Cc1cccc2cc3c(N)c(C(=O)Nc4ccc(N5CCOCC5)cc4)sc3nc12` was 11.2 µM (active).

As for `O=[N+]([O-])c1ccc(C2=NN(c3ccccc3)C(c3ccco3)C2)cc1` (centres undefined), the Potency is 1.25 µM (active).

`N#C/C(=C\c1ccc(C(=O)O)cc1)c1nc2sc3c(c2c(=O)[nH]1)CCCC3`: the max response was 1.2%. For `CCN(CC)c1ccc(/C=C/c2cccc[n+]2C)c(OC)c1`, the Potency is 3.14 µM (active). For the molecule `CCN(CC)c1ccc2cc(-c3nc(-c4cc(OC)c(OC)c(OC)c4)no3)c(=O)oc2c1`, the Potency is 0.366 µM (active). `CC(C)(C)c1ccc(Oc2ccc(NC(=O)c3ccccc3C(=O)O)cn2)cc1`: the max response was 1.93%. Take `Nc1c(C(=O)c2ccccc2)sc2snc(SCC(=O)c3ccccc3)c12`: the Potency is 17.7 µM (active). Take `Cc1ccc(C)c2nc3sc(C(=O)N4CCOCC4)c(N)c3cc12`: the Potency was 12.5 µM (active). Same read-out and setting: the value for `O=C(O)c1cc(-c2ccc(/C=C3/SC(=S)N(Cc4ccccc4)C3=O)o2)ccc1Cl` was 13 µM (active). Same read-out and setting: the value for `O=C(O)CCCN1C(=O)/C(=C\C(Cl)=C\c2ccccc2)SC1=S` was 4.44 µM (active). With `O=C(Nc1ccc(Cl)cc1)Nc1ccon1`, the max response was -9.41%.

For `COc1ccc2nc3sc(C(=O)Nc4cc(Cl)c(OC)cc4OC)cc3cc2c1`, the max response is -28.2%. Take `Cn1c(=O)c(N)c2c3c(c(Br)ccc31)C(=O)c1ccccc1-2`: the max response is 0.0476%. As for `CCc1ccc(N=Nc2ccc(O)c3[nH]cnc23)cc1`, the Potency is 13 µM (active). The same measure, in the same setting: the value for `O=c1[nH]c2cc(Br)cnc2nc1/C=C(\O)c1ccc(F)cc1` was 13 µM (active); that for `COc1ccc(-c2cnc3c(NC=O)cc(-c4ccccc4)cn23)cc1OC` was 4.98 µM (active).

As to `O=[N+]([O-])c1cc(O)c2ncccc2c1`, the max response was -7.28%.

Regarding `Cc1ccc(NC(=O)CSc2n[nH]c(-c3ccccn3)n2)cc1`, the max response is -3.6%. `COc1ccc2nc(SCC(=O)N3CC(=O)Nc4ccccc43)c(C#N)cc2c1`: the Potency was 10.3 µM (active). On the same count and under the same terms, the value for `COc1ccc(-c2cc(NC=O)c3ncc(-c4ccc(OC)c(OC)c4)n3c2)cc1OC` was 7.04 µM (active).

Turning to `CCOC(=O)c1c(C)oc2ccc(N(C(=O)c3ccncc3)S(=O)(=O)c3ccc(Br)cc3)cc12`, the max response is -14.4%. For `COc1ccccc1C(=O)NC(=S)Nc1ccc(NC(=O)c2ccco2)cc1`, the max response was -12.8%. On the same count and under the same terms, the value for `CCOC(=O)c1ccc(N=Nc2c(C)c(C#N)c(O)[nH]c2=O)cc1` was -0.299%. For `CCN1C(=O)/C(=C/C=C2\N(CC)c3cc(S(=O)(=O)N(C)C)ccc3N2c2ccccc2)SC1=S`, the max response was -29.7%.

For `CCOc1ncccc1C(=O)NCc1ccc(OC)cc1`, the max response is -24.5%. Still for that read-out and setting: the value for `CCS(=O)(=O)C1=NN2C(=N)/C(=C\c3ccc(SCc4ccco4)o3)C(=O)N=C2S1` was -0.189%. `C/C(=N\NC(=S)NC(C)C)c1ccc(C(C)(C)C)cc1`: the max response was -1.78%. As to `CCOC(=O)c1ccc(NC(=S)Nc2cccc(C)n2)cc1`, the max response is -6.7%. With `COc1ccc2nccc(/C=C/c3ccc(N(C)C)cc3)c2c1`, the Potency was 23.1 µM (active). Same read-out and setting: the value for `C1=Cc2ccccc2/C1=C\c1cc2c3c(c1)CCCN3CCC2` was 18.4 µM (active).

On to `N#Cc1c(C(F)(F)F)cc(-c2cccs2)nc1SCC(=O)Nc1cccc(C(F)(F)F)c1`, for which the Potency is 18.4 µM (active). Turning to `COc1ccc(OC)c(CNc2nc3ccc(C)cc3n3nnnc23)c1`, the max response was -21.9%. For the molecule `CN(C)c1ccc(/C=C2/C[N+](C)(C)C/C(=C/c3ccc(N(C)C)cc3)C2=O)cc1`, the Potency is 2.59 µM (active). Consider `COc1ccc(-c2cnc3c(NC=O)cc(-c4ccoc4)cn23)cc1OC`, for which the Potency was 11.2 µM (active). Consider `COc1ccc(N=Cc2c(O)n(-c3cccc(C)n3)c(=O)c3ccccc23)c(OC)c1`, for which the Potency is 13 µM (active).

`CCN1CCc2c(sc(-n3cccc3)c2C(C)NC(=O)Nc2ccc(C(=O)OC)cc2)C1` (centres undefined): the max response was 0.47%.

As to `N#Cc1c(-c2ccc(F)cc2)c(-c2ccc(F)cc2)nn(CCO)c1=O`, the Potency is 7.04 µM (active). As to `CC(NC(=O)c1ccc(Nc2nc3ccccc3n3nnnc23)cc1)c1ccccc1` (centres undefined), the Potency was 16.4 µM (active).
